Shown are actives, neighbours in structure and some others; about 4% of the full set was active somewhere.
Rv3671c inh = inhibits the M. tuberculosis serine protease Rv3671c; P9WHR9; inhibition, % at 5.96 µM; hit rate 0.048% among 320,000; AID 2606; in the data active means inhibition above about 38%;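 further: extracellular domain of Rv3671c used as enzyme; 0% = enzyme with DMSO and 100% = no enzyme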
RecA intein inh = blocks M. tuberculosis RecA intein splicing; P9WHJ3; hit rate 0.75% among 290,000; inhibition, % (concentration not given with the values); cell-free RecA intein splicing, fluorescence; in the data active means inhibition above about 30%; inconclusive means no clear call, values can overlap the other calls;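 further: 0% = vehicle wells and 100% = reference inhibitor control wells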
GDH-TPI inh = counter-screen for M. tuberculosis FBA inhibitors: GDH-TPI coupled enzymes | inhibition, % at 4.8 µM | GDH-TPI coupled enzyme counterscreen, NADH absorbance | hit rate 1.2% among 360,000; in the data active means inhibition above about 30%;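 further: 0% = DMSO wells and 100% = wells lacking the enzyme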
Mtb betalactam = beta-lactam sensitization of Mtb H37Rv; hit rate 0.27% among 330,000; inhibition, % at 25 µM; M. tuberculosis H37Rv growth with meropenem, percent inhibition; call rule not given here;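 further: growth measured after seven days incubation then overnight dye step; 0% = bacteria only wells and 100% = bacteria with antibiotic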
UGM FP inh = Mtb UDP-galactopyranose mutase inhibition | inhibition, % at 10 µM | hit rate 0.06% among 320,000 | purified UGM, fluorescence polarization probe displacement; in the data active means inhibition above about 10%, passing the limit was not always enough; inconclusive means no clear call, values can overlap the other calls
Mtb FBA inh = inhibitors of M. tuberculosis fructose-bisphosphate aldolase; P9WQA3; purified M. tuberculosis FBA, fluorescence read-out; inhibition, % at 1 µM; hit rate 2.3% among 360,000; AID 588726; in the data active means inhibition above about 27%;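 further: 0% = vehicle and 100% = reference inhibitor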
Target sequence (P9WQA3 whole entry, looked up): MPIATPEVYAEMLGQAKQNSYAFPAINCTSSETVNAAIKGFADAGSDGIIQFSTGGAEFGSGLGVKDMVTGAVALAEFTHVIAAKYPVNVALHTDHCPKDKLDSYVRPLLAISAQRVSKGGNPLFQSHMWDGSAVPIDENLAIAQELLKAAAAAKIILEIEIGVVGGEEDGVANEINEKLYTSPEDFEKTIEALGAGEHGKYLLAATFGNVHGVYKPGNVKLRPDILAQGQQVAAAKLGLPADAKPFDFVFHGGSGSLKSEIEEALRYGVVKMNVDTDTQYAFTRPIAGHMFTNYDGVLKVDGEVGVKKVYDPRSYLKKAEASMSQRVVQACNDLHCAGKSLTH
* marks the source's active call; other numbers are inactive results; i = inactive; ? = inconclusive; nt = no result given; + = active, no number.

SMILES	Rv3671c inh	RecA intein inh	GDH-TPI inh	Mtb betalactam	UGM FP inh	Mtb FBA inh
CCN(C[C@H]1N[C@@](CC)(C(=O)OC)[C@H]2C(=O)N(C)C(=O)[C@@H]12)C(=O)Nc1ccc(C)cc1	6	nt	2	3	1	0
COc1cc(OC)cc(-c2c(C#Cc3ccsc3)c3cc(-c4cc(F)cc(F)c4)ccc3n2C)c1	-6	nt	8	2	0	0
CN(C)CCCNc1ncnc2sc(-c3ccccc3)cc12	-14	-2	6	-8	2	20
O=C(CSc1nnc(-c2ccccn2)o1)Nc1ccc(F)cc1	5	1	25	-7	2	8
Cc1ccc(NC(=O)CN(C)C(=O)c2cc(S(=O)(=O)N(C)C)ccc2N2CCCC2)cc1	6	3	2	-5	2	3
N#C/C(=N\Nc1c(Cl)cccc1Cl)C(=O)NN	7	17	32*	1	2	-12
COc1ccc(-c2nnc(NC(=O)c3ccc(S(=O)(=O)N4CCCc5ccccc54)cc3)o2)cc1	-11	-1	37*	81	-1	-1
CCC1=[N+](CC(=O)c2ccc(C)cc2)CCn2cccc21	7	nt	35*	-10	2	3
CCCc1nc2c(C)cc(Br)cn2c1Cc1ccc(C)cc1	nt	nt	nt	nt	nt	2
Cn1c(=O)c2c(SCC(=O)N3CCCC3)nc(CC(C)(C)C)nc2n(C)c1=O	8	0	3	-9	1	4
CC(C(=O)NC(=O)NC1CCCCC1)N1CCN(c2ccc(O)cc2)CC1 (stereo unspecified)	0	nt	12	-11	2	4
CCN1C(=O)/C(=C\N(C(C)=O)c2ccccc2)OC1=S	3	2	63*	-3	1	-2
COc1ccc(-c2nc(N)ncc2-c2ccccc2OC)c(O)c1	6	0	3	2	-1	0
CCSc1nnc(NC(=O)c2ccco2)s1	7	-2	28	4	1	1
COc1cccc(/C=N/Nc2nc3ccccc3[nH]2)c1O	8	0	36*	53	2	-4
O=C(CCCN1C(=O)C2CC=CCC2C1=O)Nc1ccccc1F (stereo unspecified)	-3	0	-2	5	1	1
COc1ccc(Cl)cc1NC(=S)NC(=O)c1ccco1	-7	nt	13	-6	-2	-1
Cc1cc(OCC(=O)N[C@@H](Cc2ccccc2)C(=O)O)c2c3c(c(=O)oc2c1)CCC3	-6	0	24	-11	3	137*
Cc1ccc(-n2nc(C)c3c2OC(N)=C(C#N)C3c2ccoc2)cc1 (stereo unspecified)	-3	71*	0	3	-3	2
Cc1ccc(-n2nc3c4c(cccc4c2=O)-c2ccccc2-3)cc1	-6	0	33*	8	-1	2
Cc1ccc(C=NNc2nc3c([nH]2)c(=O)n(C)c(=O)n3C)cc1	nt	nt	46*	nt	nt	5
O=C(O)c1ccc(SCc2ccccc2)nc1	7	3	-7	1	-3	1
COCCNC(=O)c1c(N)n(CCC(C)C)c2nc3ccccc3nc12	-124	-316	6	98	-1	121*
C/C(=C\C(=O)c1ccc(C)cc1)NCc1ccc(F)cc1	-1	1	22	-7	3	0
Cc1nnc(C)n1/N=C/c1ccc(-c2ccccc2Cl)o1	3	2	46*	-5	0	1
SMILES	Rv3671c inh	RecA intein inh	GDH-TPI inh	Mtb betalactam	UGM FP inh	Mtb FBA inh
CCOC(=O)c1sc(NC(=O)CSc2n[nH]c(-c3ccccc3)n2)c(C#N)c1C	-39	3	33*	81	0	7
Cc1noc(C)c1C(=O)Nc1nnc(-c2ccccc2)s1	-11	-3	35*	-7	0	7
Cc1c(C#N)c(=O)oc2ccc3ccccc3c12	1	-268	6	-4	-1	115*
CC12CCC(=O)N1C(C(=O)Nc1cccc(S(=O)(=O)N3CCCCCC3)c1)CS2 (stereo unspecified)	4	1	7	-11	2	3
Cc1cc(C)cc(Nc2ccc(C(=O)O)cc2N)c1	22	6	-3	9	0	118*
COc1ccc(/C=C(\CC(=O)O)c2nc3ccccc3s2)cc1O	8	-1	18	-2	-1	2
CCOC(=O)c1sc(=S)n(C)c1NC(=O)c1cccc(Br)c1	-4	-1	25	-2	-2	2
O=c1c(O)c(-c2cc(O)c(O)c(O)c2)oc2cc(O)cc(O)c12	-39	nt	32*	9	-2	-3
Fc1ccc(Cn2ccc(-c3cnc(-c4ccccc4)s3)n2)cc1	-8	1	12	73	-1	142*
N=c1oc2cc(O)ccc2cc1C(=O)Nc1nc2ccccc2s1	-1	i	1	-4	-1	+
Cc1ccc(CS(=O)Cc2ccc(C(=O)NCCc3ccccc3)o2)cc1 (stereo unspecified)	4	2	9	-9	2	-3
COc1ccc(-c2cn3cccnc3n2)cc1Br	-2	-3	13	6	1	+
O=C(N/N=C/c1cccnc1)c1cc(-c2ccc(Br)cc2)nc2ccccc12	nt	-2	17	2	-2	4
Cc1cc(C(=O)N/N=C/c2ccc3c(c2)OCO3)c2ccccc2n1	-3	-1	40*	-11	2	-2
O=C(N=C1SC2CS(=O)(=O)CC2N1Cc1ccccc1)C1CC1 (stereo unspecified)	nt	nt	3	nt	nt	-2
Cc1cccc(C(=O)c2cnc3ccccc3c2-c2ccccc2)c1	-16	33*	4	-4	-1	-10
CCC(C(=O)OCC(=O)NCc1ccc2c(c1)OCO2)c1ccccc1 (stereo unspecified)	10	nt	-1	-6	-1	0
O=C(N/N=C/c1cc(Br)c(O)c(Br)c1)c1cccnc1	5	-2	31*	9	0	0
Cc1ccc(-c2nc(C#N)c(NCc3cccc4c3OCO4)o2)cc1	-6	2	12	14	-4	21
C/C(=N\Nc1ccc(C(=O)O)cc1)c1ccc(Br)cc1	-3	-3	56*	11	0	2
COc1ccccc1Oc1nc(C)c(C(C)=O)cc1C#N	-1	1	9	1	0	4
CC1CC(C)CN(C(=O)C(C)N2CCN(S(=O)(=O)c3cccs3)CC2)C1 (stereo unspecified)	12	nt	0	-13	0	0
C=C(C)Cn1c2ccc(NC(=O)NCc3ccc(F)cc3)cc2c(=O)n1C	nt	nt	7	nt	nt	190*
COc1cc(/C=N/Nc2nc3ccccc3[nH]c2=O)ccc1O	-7	-3	9	3	-1	0
FC(F)(F)c1ccc(C2[C@H]3CN(Cc4ccc(-c5ccccc5)cc4)[C@H](c4ccccc4)C34CC2(c2cccnc2)C4)cc1 (stereo partly specified)	-3	3	nt	-6	1	nt
CC(C#N)(NC(=O)CN1CCN(S(=O)(=O)c2ccccc2C#N)CC1)C1CC1 (stereo unspecified)	5	nt	11	-6	1	2
CC(C)(C)NC(=O)C(c1ccc(O)cc1)N(Cc1ccco1)C(=O)CCC(=O)Nc1ccccn1 (stereo unspecified)	-7	0	4	3	0	5

Source: PubChem (several laboratories)
